# In the supplement of paper PMC8728848:
# About 410 targets per protein were measured; listed, in parts, are those with the strongest signals and a random draw of the rest.
# What was measured:
# Test in all cases: glycan array binding signal (z-score within array); higher = stronger binding
# Settings in all cases: glycan notation: IUPAC condensed, linker removed
# [1] = target: Fuc(a1-2)Gal6S(b1-3)GlcNAc6S
# Method in brief: (§1)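 Glycan array data were curated from 3228 arrays in the Consortium for Functional Glycomics database and kept only where the protein sequence was available. Glycan names were converted to IUPAC-condensed notation, and columns mapping to the same glycan were averaged. The binding signal is a within-array Z-score, averaged across arrays of the same protein sequence at different concentrations or buffers and across linkers. Negative Z-scores can be read as non-binding.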
# [2] = target: Fuc(a1-2)[Gal(a1-3)]Gal(b1-3)GlcNAc(b1-2)Man(a1-3)[Fuc(a1-2)[Gal(a1-3)]Gal(b1-3)GlcNAc(b1-2)Man(a1-6)]Man(b1-4)GlcNAc(b1-4)[Fuc(a1-6)]GlcNAc
# Method in brief: as §1
# [3] = target: Fuc(a1-2)[GalNAc(a1-3)]Gal(b1-4)[Fuc(a1-3)]GlcNAc(b1-3)GalNAc
# Method in brief: as §1
# [4] = target: Fuc(a1-3)[Gal(b1-4)]GlcNAc
# Method in brief: as §1
# [5] = target: Fuc(a1-3)[Gal(b1-4)]GlcNAc(b1-3)Gal(b1-4)[Fuc(a1-3)]GlcNAc
# Method in brief: as §1
# [6] = target: Fuc(a1-3)[Gal(b1-4)]GlcNAc(b1-3)Gal(b1-4)[Fuc(a1-3)]GlcNAc(b1-3)Gal(b1-4)[Fuc(a1-3)]GlcNAc
# Method in brief: as §1
# [7] = target: Gal(a1-4)Gal(b1-4)GlcNAc(b1-2)Man(a1-3)[Gal(a1-4)Gal(b1-4)GlcNAc(b1-2)Man(a1-6)]Man(b1-4)GlcNAc(b1-4)GlcNAc
# Method in brief: as §1
# Gal(b1-2)Gal = target: Gal(b1-2)Gal
# Method in brief: as §1
# [8] = target: Gal(b1-3)[Fuc(a1-4)]GlcNAc(b1-6)GalNAc
# Method in brief: as §1
# [9] = target: Gal(b1-3)[Neu5Ac(a2-6)]GalNAc
# Method in brief: as §1
# [10] = target: Gal(b1-4)GlcNAc(b1-2)Man(a1-3)[Gal(b1-4)GlcNAc(b1-2)Man(a1-6)]Man(b1-4)GlcNAc(b1-4)[Fuc(a1-6)]GlcNAc
# Method in brief: as §1
# [11] = target: Gal(b1-4)GlcNAc(b1-2)Man(a1-6)[Man(a1-3)]Man(b1-4)GlcNAc(b1-4)GlcNAc
# Method in brief: as §1
# [12] = target: Gal(b1-4)GlcNAc(b1-3)Gal(b1-4)GlcNAc
# Method in brief: as §1
# [13] = target: Gal(b1-4)GlcNAc(b1-3)Gal(b1-4)GlcNAc(b1-3)Gal(b1-4)GlcNAc(b1-3)Gal(b1-4)GlcNAc(b1-3)Gal(b1-4)GlcNAc(b1-2)Man(a1-3)[Gal(b1-4)GlcNAc(b1-3)Gal(b1-4)GlcNAc(b1-3)Gal(b1-4)GlcNAc(b1-3)Gal(b1-4)GlcNAc(b1-3)Gal(b1-4)GlcNAc(b1-2)Man(a1-6)]Man(b1-4)GlcNAc(b1-4)GlcNAc
# Method in brief: as §1
# [14] = target: Gal(b1-4)GlcNAc(b1-3)Gal(b1-4)GlcNAc(b1-3)Gal(b1-4)GlcNAc(b1-3)Gal(b1-4)GlcNAc(b1-3)Gal(b1-4)GlcNAc(b1-2)Man(a1-3)[Gal(b1-4)GlcNAc(b1-3)Gal(b1-4)GlcNAc(b1-3)Gal(b1-4)GlcNAc(b1-3)Gal(b1-4)GlcNAc(b1-3)Gal(b1-4)GlcNAc(b1-2)Man(a1-6)]Man(b1-4)GlcNAc(b1-4)[Fuc(a1-6)]GlcNAc
# Method in brief: as §1
# [15] = target: Gal(b1-4)GlcNAc(b1-3)Gal(b1-4)GlcNAc(b1-3)Gal(b1-4)GlcNAc(b1-3)Gal(b1-4)GlcNAc(b1-3)Gal(b1-4)GlcNAc(b1-3)Gal(b1-4)GlcNAc(b1-2)Man(a1-3)[Gal(b1-4)GlcNAc(b1-3)Gal(b1-4)GlcNAc(b1-3)Gal(b1-4)GlcNAc(b1-3)Gal(b1-4)GlcNAc(b1-3)Gal(b1-4)GlcNAc(b1-3)Gal(b1-4)GlcNAc(b1-2)Man(a1-6)]Man(b1-4)GlcNAc(b1-4)GlcNAc
# Method in brief: as §1
# [16] = target: Gal(b1-4)GlcNAc(b1-3)[GlcNAc(b1-6)]Gal(b1-4)GlcNAc
# Method in brief: as §1
# Gal3S6S(b1-4)GlcNAc6S = target: Gal3S6S(b1-4)GlcNAc6S
# Method in brief: as §1
# Gal4S6S(b1-4)GlcNAc = target: Gal4S6S(b1-4)GlcNAc
# Method in brief: as §1
# Gal6S(b1-3)GlcNAc6S = target: Gal6S(b1-3)GlcNAc6S
# Method in brief: as §1
# GalNAc(b1-4)GlcNAc6S = target: GalNAc(b1-4)GlcNAc6S
# Method in brief: as §1
# GlcA(b1-3)Gal = target: GlcA(b1-3)Gal
# Method in brief: as §1
# [17] = target: GlcNAc(b1-2)Man(a1-3)[GlcNAc(b1-4)][GlcNAc(b1-2)Man(a1-6)]Man(b1-4)GlcNAc(b1-4)GlcNAc
# Method in brief: as §1
# [18] = target: GlcNAc(b1-3)Gal(b1-4)GlcNAc
# Method in brief: as §1
# [19] = target: GlcNAc(b1-3)Gal(b1-4)GlcNAc(b1-3)Gal(b1-4)GlcNAc(b1-2)Man(a1-3)[GlcNAc(b1-3)Gal(b1-4)GlcNAc(b1-3)Gal(b1-4)GlcNAc(b1-2)Man(a1-6)]Man(b1-4)GlcNAc(b1-4)GlcNAc
# Method in brief: as §1
# [20] = target: GlcNAc(b1-3)Gal(b1-4)GlcNAc(b1-3)Gal(b1-4)GlcNAc(b1-3)Gal(b1-4)GlcNAc(b1-2)[GlcNAc(b1-3)Gal(b1-4)GlcNAc(b1-3)Gal(b1-4)GlcNAc(b1-3)Gal(b1-4)GlcNAc(b1-6)]Man(a1-6)[GlcNAc(b1-3)Gal(b1-4)GlcNAc(b1-3)Gal(b1-4)GlcNAc(b1-3)Gal(b1-4)GlcNAc(b1-2)Man(a1-3)]Man(b1-4)GlcNAc(b1-4)[Fuc(a1-6)]GlcNAc
# Method in brief: as §1
# [21] = target: GlcNAc(b1-3)Gal(b1-4)GlcNAc(b1-3)Gal(b1-4)GlcNAc(b1-3)Gal(b1-4)GlcNAc(b1-3)Gal(b1-4)GlcNAc(b1-2)Man(a1-3)[GlcNAc(b1-3)Gal(b1-4)GlcNAc(b1-3)Gal(b1-4)GlcNAc(b1-3)Gal(b1-4)GlcNAc(b1-3)Gal(b1-4)GlcNAc(b1-2)Man(a1-6)]Man(b1-4)GlcNAc(b1-4)[Fuc(a1-6)]GlcNAc
# Method in brief: as §1
# [22] = target: Man(a1-2)Man(a1-6)[Man(a1-3)]Man(a1-6)[Man(a1-2)Man(a1-2)Man(a1-3)]Man(b1-4)GlcNAc(b1-4)GlcNAc
# Method in brief: as §1
# Man(a1-3)[Man(a1-6)]Man = target: Man(a1-3)[Man(a1-6)]Man
# Method in brief: as §1
# [23] = target: Man(a1-3)[Man(a1-6)]Man(b1-4)GlcNAc(b1-4)GlcNAc
# Method in brief: as §1
# [24] = target: Neu5Ac(a2-3)Gal(b1-3)GlcNAc(b1-2)[Neu5Ac(a2-3)Gal(b1-3)GlcNAc(b1-4)]Man(a1-6)[Neu5Ac(a2-3)Gal(b1-3)GlcNAc(b1-2)Man(a1-3)]Man(b1-4)GlcNAc(b1-4)GlcNAc
# Method in brief: as §1
# [25] = target: Neu5Ac(a2-3)Gal(b1-3)[Neu5Ac(a2-6)]GalNAc
# Method in brief: as §1
# [26] = target: Neu5Ac(a2-3)Gal(b1-4)GlcNAc(b1-3)Gal
# Method in brief: as §1
# [27] = target: Neu5Ac(a2-3)Gal6S(b1-4)GlcNAc
# Method in brief: as §1
# [28] = target: Neu5Ac(a2-6)Gal(b1-4)GlcNAc(b1-3)Gal(b1-4)GlcNAc(b1-2)Man(a1-3)[Neu5Ac(a2-6)Gal(b1-4)GlcNAc(b1-3)Gal(b1-4)GlcNAc(b1-2)Man(a1-6)]GalNAc
# Method in brief: as §1
# [29] = target: Neu5Ac(a2-6)Gal(b1-4)GlcNAc6S
# Method in brief: as §1
# [30] = target: Neu5Gc(a2-3)Gal(b1-4)GlcNAc(b1-3)Gal(b1-4)GlcNAc(b1-2)Man(a1-3)[Neu5Gc(a2-3)Gal(b1-4)GlcNAc(b1-3)Gal(b1-4)GlcNAc(b1-2)Man(a1-6)]Man(b1-4)GlcNAc(b1-4)GlcNAc
# Method in brief: as §1
# [31] = target: Neu5Gc(b2-6)Gal(b1-4)GlcNAc
# Method in brief: as §1
binder,measurement,setting,value
MUB70 (Lactobacillus reuteri) (protein) CVHVQYIDGETDQMLRQDDLDGYTDETIPYSTAEGIKKFEGDGYELFKDNFPAGEKFDNDDTNDQFYTVIF,glycan array binding signal (z-score),[1],2.39
same,glycan array binding signal (z-score),[2],-0.317
same,glycan array binding signal (z-score),[3],-0.274
same,glycan array binding signal (z-score),[4],-0.273
same,glycan array binding signal (z-score),[5],-0.143
same,glycan array binding signal (z-score),[6],-0.805
same,glycan array binding signal (z-score),[7],0.445
same,glycan array binding signal (z-score),Gal(b1-2)Gal,2.16
same,glycan array binding signal (z-score),[8],-0.459
same,glycan array binding signal (z-score),[9],0.618
same,glycan array binding signal (z-score),[10],-0.056
same,glycan array binding signal (z-score),[11],0.734
same,glycan array binding signal (z-score),[12],-0.399
same,glycan array binding signal (z-score),[13],0.479
same,glycan array binding signal (z-score),[14],2.07
same,glycan array binding signal (z-score),[15],2.37
same,glycan array binding signal (z-score),[16],-0.071
same,glycan array binding signal (z-score),Gal3S6S(b1-4)GlcNAc6S,3.78
same,glycan array binding signal (z-score),Gal4S6S(b1-4)GlcNAc,1.99
same,glycan array binding signal (z-score),Gal6S(b1-3)GlcNAc6S,4.49
same,glycan array binding signal (z-score),GalNAc(b1-4)GlcNAc6S,0.276
same,glycan array binding signal (z-score),GlcA(b1-3)Gal,-0.592
same,glycan array binding signal (z-score),[17],0.036
same,glycan array binding signal (z-score),[18],-0.453
same,glycan array binding signal (z-score),[19],2.17
same,glycan array binding signal (z-score),[20],0.94
same,glycan array binding signal (z-score),[21],0.523
same,glycan array binding signal (z-score),[22],0.042
same,glycan array binding signal (z-score),Man(a1-3)[Man(a1-6)]Man,-0.052
same,glycan array binding signal (z-score),[23],-0.322
same,glycan array binding signal (z-score),[24],6.11
same,glycan array binding signal (z-score),[25],1.18
same,glycan array binding signal (z-score),[26],0.155
same,glycan array binding signal (z-score),[27],-0.909
same,glycan array binding signal (z-score),[28],0.348
same,glycan array binding signal (z-score),[29],2.67
same,glycan array binding signal (z-score),[30],1.95
same,glycan array binding signal (z-score),[31],0.109
